Compound activity deposited in PubChem BioAssay by National Center for Advancing Translational Sciences (NCATS).
VACV Venus inh – inhibitors of vaccinia virus (Venus reporter); 0.46% of 330,000 active; Potency, µM (highest dose often 36.5 µM), for inactives: top-dose activity change, negative = inhibition, actives largely listed as inhibitors; AID 720580; Vaccinia virus Venus reporter expression, fluorescence; calls by dose curve; tested in A549 cells; note: nearly all actives have a fitted effect of over 30% in size
Giardia FBPA inh-1 – Giardia lamblia aldolase inhibition; Potency, µM (titrated, usually from 59.6 µM), inactives show at the highest dose activity, negative = inhibition, most hits filed as inhibitors; purified Giardia FBPA; 0.71% of 290,000 active; note: nearly all actives have a fitted effect of over 55% in size
Target sequence (A8B2U2 whole entry, looked up): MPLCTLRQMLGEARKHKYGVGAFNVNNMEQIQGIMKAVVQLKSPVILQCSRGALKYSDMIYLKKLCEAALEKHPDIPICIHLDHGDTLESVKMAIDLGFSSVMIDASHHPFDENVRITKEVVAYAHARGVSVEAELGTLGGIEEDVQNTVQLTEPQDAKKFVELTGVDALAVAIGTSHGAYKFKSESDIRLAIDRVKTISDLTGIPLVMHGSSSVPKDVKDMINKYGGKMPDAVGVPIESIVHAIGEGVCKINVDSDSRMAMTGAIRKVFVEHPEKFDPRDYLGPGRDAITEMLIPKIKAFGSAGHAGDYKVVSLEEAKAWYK
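40 nM FBPA preincubated 10 min at RT with compound (up to 57.5 uM final), then substrate plus GAPDH/TPI/NAD/arsenate coupling and diaphorase/resazurin added. Fluorescence read after 20 min at RT, 525/598 nm.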
FMDV antiviral – antivirals against foot and mouth disease virus | FMDV antiviral cell-based qHTS | Potency, µM (top dose mostly 57.9 µM), for the others: at the highest dose activity change, negative = inhibition, hits mostly inhibitors | 1.2% of 410,000 active; calls by dose curve; tested in HEK293T cells; note: read-out not given here; nearly all actives have a fitted effect of over 45% in size
VACV mCherry inh – inhibitors of vaccinia virus infection (mCherry reporter signal) | Vaccinia virus mCherry reporter infection, fluorescence | Potency, µM (titrated, usually from 36.5 µM), without a hit: at the highest dose activity change, negative = inhibition, most hits filed as inhibitors | 0.63% of 310,000 active | AID 720579; calls by dose curve; tested in A549 cells; note: nearly all actives have a fitted effect of over 35% in size
Giardia growth – Giardia lamblia growth inhibition; shares compounds with Giardia FBPA inh-1; 5% of 1,500 active; Giardia lamblia trophozoite growth inhibition; Potency, µM (doses to about 57.5 µM), without a hit: at the top dose activity change, negative = inhibition, hits mostly inhibitors; AID 2785;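 note: trophozoites exposed to compound for 48 h at 37 °C; nearly all actives have a fitted effect of over 70% in size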
Mammalian tox – mammalian cytotoxicity of Giardia aldolase inhibitor hits; shares compounds with Giardia FBPA inh-1; mammalian cell viability counter-screen, qHTS; Potency, µM (titrated, usually from 57.5 µM), inactives show top-dose viability change, negative = toxicity, most hits filed as inhibitors; 4% of 1,500 active;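 note: Chinese hamster ovary cells used as mammalian cytotoxicity surrogate; viability measured as cellular ATP by luminescence; compound exposure lasted 48 h before reading; nearly all actives have a fitted effect of over 60% in size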
Giardia FBPA inh-2 – confirmation of Giardia fructose-bisphosphate aldolase inhibitors; shares compounds with Giardia FBPA inh-1; purified Giardia aldolase enzyme activity, qHTS; Potency, µM (series often up to 57.5 µM), inactives show top-dose activity change, negative = inhibition, actives largely listed as inhibitors; 5% of 1,500 active; AID 2787; note: nearly all actives have a fitted effect of over 45% in size
Rabbit FBPA inh – rabbit FBP aldolase inhibition by Giardia aldolase hits; shares compounds with Giardia FBPA inh-1; AID 2794; 4% of 1,500 active; Potency, µM (titrated, usually from 57.5 µM), without a hit: top-dose activity, negative = inhibition, usual class: inhibitors; Rabbit muscle FBPA enzyme inhibition, selectivity counter-screen; note: nearly all actives have a fitted effect of over 60% in size
Target sequence (P00883 whole entry, looked up): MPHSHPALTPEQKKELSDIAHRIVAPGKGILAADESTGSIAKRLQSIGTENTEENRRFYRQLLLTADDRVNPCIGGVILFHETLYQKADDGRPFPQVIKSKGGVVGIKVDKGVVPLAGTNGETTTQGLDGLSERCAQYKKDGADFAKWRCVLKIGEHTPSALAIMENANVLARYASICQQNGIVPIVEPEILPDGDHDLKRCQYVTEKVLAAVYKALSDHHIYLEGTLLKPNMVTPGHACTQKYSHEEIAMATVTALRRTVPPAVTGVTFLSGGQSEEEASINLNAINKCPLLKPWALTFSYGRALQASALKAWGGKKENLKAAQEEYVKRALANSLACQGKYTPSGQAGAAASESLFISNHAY
GAPDH counter – GAPDH inhibition flagged for Giardia aldolase hits. shares compounds with Giardia FBPA inh-1. GAPDH coupling enzyme counterscreen, biochemical, qHTS. Potency, µM (series often up to 57.5 µM), without a hit: at the top dose activity change, negative = inhibition, hits mostly inhibitors. 6% of 1,500 active. AID 2795; note: nearly all actives have a fitted effect of over 55% in size
* hit, by the source's call; i = inactive; ? = inconclusive; / = not tested or not shown; [ ] = remark or other dose. The list is not random: actives were taken first. Their share in the collection is about 2.2%. Unless noted, calls come from the whole dose curve; as a rule, active = well fitted curve in the direction sought with a large enough effect; inconclusive = small, poorly fitted or top-dose-only effect, or another doubt; inactive = no such curve, though single readings can be large; an effect the other way counts as inactive or inconclusive. % is set by controls: 0 for no effect and ±100 for the full control effect; potency is the fitted concentration of half-maximal effect.

SMILES | VACV Venus inh | Giardia FBPA inh-1 | FMDV antiviral | VACV mCherry inh | Giardia growth | Mammalian tox | Giardia FBPA inh-2 | Rabbit FBPA inh | GAPDH counter
Cc1nn(-c2ccccc2)c(C)c1/C=N/n1c(-c2ccc(Cl)cc2)n[nH]c1=S | 3% | 8% | ? | -13% | / | / | / | / | /
N[C@@H](CSS(=O)(=O)O)C(=O)O | -20% | ? | -7% | -22% | -11%[38.3 µM] | 9% | 22µM* | 14µM* | 22µM*
CN(c1ccccc1)S(=O)(=O)c1ccc(C(=O)Nc2nnc(C3CC3)o2)cc1 | -9% | 4.5µM* | -2% | i | -14%[38.3 µM] | ? | -4% | 7% | -6%
O=C(NCC1CC1)c1ccc2nc(-c3ccoc3)c(-c3ccoc3)nc2c1 | -14% | / | / | 19% | / | / | / | / | /
O=C(O)CCC(=O)Nc1nnc(C(F)(F)F)s1 | ? | -8% | -1% | / | / | / | / | / | /
CCOC(=O)c1c(N)sc2c1CCC(C)C2 (configuration not stated) | -7% | -21% | 14% | / | / | / | / | / | /
COCCN1CCN(C(=O)c2cnn(-c3nccc(-c4cc5ccccc5o4)n3)c2C2CC2)CC1 | -9% | / | -1% | -26% | / | / | / | / | /
COc1ccc(C(=O)NC(=S)Nc2cccnc2)cc1Cl | -21% | 10µM* | -6% | -10% | 8%[10.4 µM] | -2% | 7% | 1% | 6%
Nn1c(SCC(=O)Nc2ccc3c(c2)OCCO3)nncc1=O | -9% | 25µM* | 15% | -23% | 21% | 18% | -7% | 2% | 15%
CC[C@@H](C)[C@H](NS(=O)(=O)c1cccc2ccccc12)C(=O)N[C@H](C=O)Cc1c[nH]c2ccccc12 | -12% | / | -16% | -16% | / | / | / | / | /
Cc1cc(NC(=O)CSc2nnc(C3COc4ccccc4O3)n2N)no1 (configuration not stated) | 1% | 20µM* | -6% | 1% | -25% | 17% | -6% | 3% | -1%
CCCNC(=O)[C@H]1O[C@@H]1C(=O)N[C@H](C(=O)N1CCC[C@H]1C(=O)OC)[C@@H](C)CC | -10%[60.7 µM] | / | -15% | -22%[60.7 µM] | / | / | / | / | /
CCCCCCCCCC[n+]1ccc(/C=C/c2c(C)[nH]c3ccccc23)cc1 | 398% | / | / | ? | / | / | / | / | /
C=CCc1cc(C)ccc1OCCOCCN1CCN(C)CC1 | / | 16µM* | -4% | / | 22% | -7% | 1% | 0% | 9%
CC1(C)C2CCC(C2)C1(C)NC(=O)CN1CCN(Cc2ccccc2)CC1 (configuration not stated) | -1% | 16µM* | ? | -13% | 0%[10.4 µM] | 3% | -4% | 4% | -9%
Cc1ccc(CNc2nc(CN3CCN(C=O)CC3)nc3ccccc23)o1 | 1% | / | -3% | -3% | / | / | / | / | /
CCN(CC)c1ccc(N=Cc2c(C)[nH]c3ccccc23)cc1 | 1% | ? | -11% | 7% | 5%[38.3 µM] | -22% | ? | ? | ?
CC(=O)OCCNc1cc(N2CCN(C)CC2)c2noc3c2c1C(=O)c1ccccc1-3 | 210% | ? | ? | 10% | / | / | / | / | /
Fc1ccccc1N1CCN(c2ncnc3c2nc2n3CCCC2)CC1 | -29% | / | ? | -13% | / | / | / | / | /
Cc1ccc(C(=O)CSc2ncn[nH]2)cc1 | / | 28µM* | 43% | / | 6%[10.4 µM] | -7% | -1% | 2% | 0%
Cc1ccccc1OC(C)C(=O)NCCNC(=O)C(C)Oc1ccccc1C (configuration not stated) | -6% | / | / | -14% | / | / | / | / | /
Cc1nc(NC(=O)CN2CC(C)OC(C)C2)sc1C(=O)N(C)C (configuration not stated) | -14% | 11µM* | -9% | -28% | 15% | 1% | 7% | 8% | 9%
CCCCC1C(=O)N(c2ccccc2)N(c2ccccc2)C1=O | -10% | 0% | 0% | -8% | / | / | / | / | /
COc1ccc(NC(=O)CSc2nc3ccccc3nc2Cc2ccc(C)cc2)cc1Cl | -19% | / | 0% | -10% | / | / | / | / | /
Cc1ccc(OCCOCCN2CCN(C)CC2)c(C(C)(C)C)c1 | / | 13µM* | -8% | / | 8% | 6% | -1% | 5% | 6%
SMILES | VACV Venus inh | Giardia FBPA inh-1 | FMDV antiviral | VACV mCherry inh | Giardia growth | Mammalian tox | Giardia FBPA inh-2 | Rabbit FBPA inh | GAPDH counter
COc1ccc(Br)cc1CN(C)CC(=O)NCc1ccc(F)cc1 | -13% | 14µM* | -26% | -11% | -15%[10.4 µM] | -4% | 2% | 1% | 14%
Cc1cccnc1-c1cccc2c1OC(CNC(=O)C(=O)c1ccccc1)C2 (configuration not stated) | -13% | / | -10% | -14% | / | / | / | / | /
Cc1cc(C)nc(N2N=C(C(F)(F)F)CC2=O)n1 | / | 11µM* | -5% | / | 14% | 14% | 6% | -5% | 9%
O=C(O)c1cc2ncc(CCO)cn2n1 | -11% | 16µM* | -20% | -5% | -16% | -2% | 8% | 5% | 5%
CC(=O)N1CCN(C(=S)NC(=O)c2ccc(S(=O)(=O)N3CCOCC3)cc2)CC1 | 1% | 14µM* | -15% | -15% | -7%[10.4 µM] | 3% | 9% | 11% | 5%
COC(=O)[C@@H]1CCCN1Cc1ccc2c(c1)CN(Cc1ccc3c(c1)CCO3)CCO2 | 0% | / | -7% | -6% | / | / | / | / | /
O=C(Cc1c[nH]c2ccccc12)N1CCC(n2c(C3CCCO3)nc3cc(C(F)(F)F)ccc32)CC1 (configuration not stated) | -12% | / | -6% | -14% | / | / | / | / | /
Clc1cccc(-n2ncc3c(N4CCN(Cc5ccccc5)CC4)ncnc32)c1 | 1% | / | ? | -3% | / | / | / | / | /
Cc1ccc(/C=N/n2c(-c3ccccn3)n[nH]c2=S)o1 | / | 11µM* | 12% | / | -6% | 6% | -6% | 1% | 2%
COc1ccc(C2=NS(=O)(=O)N(C)C(C(=O)Nc3ccc(OC(F)(F)F)cc3)=C2)cc1 | -11% | / | ? | -4% | / | / | / | / | /
C=C[C@@H]1c2cc(C)ccc2N(S(=O)(=O)c2ccc(C)cc2)[C@H](c2ccc(C(=O)OC)cc2)C1(C#N)C#N | -4% | / | / | i | / | / | / | / | /
COCCN1CCN(C(=O)c2cnn(-c3nccc(-c4ccco4)n3)c2C(C)C)CC1 | 4% | / | 2% | -9% | / | / | / | / | /
C=C1CC[C@@H]2[C@](C)(CO)[C@H](O)CC[C@@]2(C)[C@@H]1C/C=C1/C(=O)OC[C@H]1O | ? | / | -26% | ? | / | / | / | / | /
O=C(NC(=S)N(CCO)Cc1ccccc1)c1ccc(S(=O)(=O)N2CCCC2)cc1 | 0% | 8.9µM* | -1% | -4% | 0%[10.4 µM] | 7% | 4% | 8% | 10%
O=C(NCc1nnc2n1CCN(Cc1cc3c(cc1Cl)OCO3)CC2)C1CCOC1 (configuration not stated) | -9% | / | -2% | -14% | / | / | / | / | /
O=C(O)c1ccc(/C=C/c2ccc3cccc(O)c3n2)cc1 | -15% | 18µM* | -1% | -22% | 27% | -8% | 4µM* | ? | ?
CNc1cccccc1=S | / | 10µM* | -3% | / | -13% | 5% | ? | ? | 32µM*
COc1cccc(CN2CCN(Cc3cccc(Oc4ccccc4)c3)CC2)c1OC | -28% | 16µM* | -21% | -28% | -25% | ? | 1% | -5% | 5%
COc1ccccc1NCC(O)COc1ccc(C(C)(C)C)cc1 (configuration not stated) | -25% | 18µM* | -12% | -21% | ? | 9% | -12% | -1% | -12%
